Test results: article PMC7862700, “An all-to-all approach to the identification of sequence-specific readers for epigenetic DNA modifications on cytosine”

What was measured:
Experiment in all cases: DAPPL (digital affinity profiling via proximity ligation, sequencing); 10 mM Tris-HCl pH 7.5, 50 mM NaCl, 1 mM DTT, 4% glycerol, room temperature, 30 min; GST-TFs on glutathione beads, 16-mer random dsDNA library, 0.1% formaldehyde crosslink after washing; high values mean tight binding
Conditions in all cases: protein: recombinant; tags: N-terminal GST; dsDNA, one strand shown
[1] = target: T1, FLI1 (Homo sapiens, UniProt Q01543 1-452)
T1 sequence: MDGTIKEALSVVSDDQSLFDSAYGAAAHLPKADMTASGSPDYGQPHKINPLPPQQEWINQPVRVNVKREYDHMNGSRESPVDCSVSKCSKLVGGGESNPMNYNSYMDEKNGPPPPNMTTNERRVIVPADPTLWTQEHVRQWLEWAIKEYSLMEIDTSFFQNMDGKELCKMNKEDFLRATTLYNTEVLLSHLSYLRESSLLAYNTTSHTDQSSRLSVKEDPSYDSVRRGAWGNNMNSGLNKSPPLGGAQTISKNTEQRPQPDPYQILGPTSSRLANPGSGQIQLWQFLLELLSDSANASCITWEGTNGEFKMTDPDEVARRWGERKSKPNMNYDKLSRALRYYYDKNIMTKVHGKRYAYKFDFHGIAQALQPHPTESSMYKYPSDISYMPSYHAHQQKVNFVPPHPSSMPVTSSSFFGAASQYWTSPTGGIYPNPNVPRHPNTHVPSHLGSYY
Summary of the method: (§1)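 A tag-only sample was pooled with DNA-barcoded human transcription factors that had been expressed in yeast as GST fusions and captured on glutathione beads. The pools were incubated for 30 min at room temperature with 200 nmole of a random double-stranded 16-mer DNA library in Tris/NaCl/DTT/glycerol buffer, then washed, crosslinked with 0.1% formaldehyde, proximity-ligated (BsaI/T4 ligase, 1 h, 37 °C), PCR-amplified and sequenced on an Illumina NextSeq500. Binding signal is each hexamer's read frequency for a factor divided by its frequency for the tag-only sample.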

[2] = target: T2, ELK1 (Homo sapiens, UniProt P19419 1-428)
T2 sequence: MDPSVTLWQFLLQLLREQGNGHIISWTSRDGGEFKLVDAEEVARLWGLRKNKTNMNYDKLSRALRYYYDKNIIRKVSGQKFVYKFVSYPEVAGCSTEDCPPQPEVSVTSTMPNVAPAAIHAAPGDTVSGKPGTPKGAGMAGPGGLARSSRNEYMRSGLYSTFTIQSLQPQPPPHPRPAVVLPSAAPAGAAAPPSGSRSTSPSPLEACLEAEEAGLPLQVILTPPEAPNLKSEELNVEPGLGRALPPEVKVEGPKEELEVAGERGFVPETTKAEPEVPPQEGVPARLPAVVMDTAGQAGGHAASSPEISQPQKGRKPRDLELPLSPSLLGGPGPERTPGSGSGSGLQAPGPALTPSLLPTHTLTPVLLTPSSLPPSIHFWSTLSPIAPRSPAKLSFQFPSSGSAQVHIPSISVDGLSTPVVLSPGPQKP
Summary of the method: as §1

[3] = target: T3, GABPA (Homo sapiens, UniProt Q06546 1-454)
T3 sequence: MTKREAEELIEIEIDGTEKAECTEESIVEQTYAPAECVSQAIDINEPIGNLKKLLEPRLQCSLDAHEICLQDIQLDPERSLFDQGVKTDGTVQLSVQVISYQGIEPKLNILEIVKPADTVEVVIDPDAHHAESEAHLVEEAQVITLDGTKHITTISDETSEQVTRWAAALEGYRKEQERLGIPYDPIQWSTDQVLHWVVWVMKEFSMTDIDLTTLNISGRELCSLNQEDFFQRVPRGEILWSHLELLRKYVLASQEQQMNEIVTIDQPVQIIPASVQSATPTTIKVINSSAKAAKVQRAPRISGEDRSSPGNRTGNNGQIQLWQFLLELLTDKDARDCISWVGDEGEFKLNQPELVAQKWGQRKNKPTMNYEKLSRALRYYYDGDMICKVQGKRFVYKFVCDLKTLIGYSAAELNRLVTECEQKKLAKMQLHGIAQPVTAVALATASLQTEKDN
Summary of the method: as §1

[4] = target: T4, ERG (Homo sapiens, UniProt P11308 1-479)
T4 sequence: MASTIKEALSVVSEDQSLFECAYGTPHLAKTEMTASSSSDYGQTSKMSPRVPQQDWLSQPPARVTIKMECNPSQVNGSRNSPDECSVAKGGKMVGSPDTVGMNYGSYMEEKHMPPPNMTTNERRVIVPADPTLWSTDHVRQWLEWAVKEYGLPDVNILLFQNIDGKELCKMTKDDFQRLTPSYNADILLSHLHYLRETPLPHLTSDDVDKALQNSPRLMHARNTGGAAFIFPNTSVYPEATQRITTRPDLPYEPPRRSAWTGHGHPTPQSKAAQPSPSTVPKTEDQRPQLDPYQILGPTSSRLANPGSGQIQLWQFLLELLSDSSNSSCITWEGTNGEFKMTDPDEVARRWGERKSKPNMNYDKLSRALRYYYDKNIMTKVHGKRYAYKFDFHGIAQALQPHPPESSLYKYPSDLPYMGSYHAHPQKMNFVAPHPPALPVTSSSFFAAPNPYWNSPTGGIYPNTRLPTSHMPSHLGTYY
Summary of the method: as §1

[5] = target: ELF1 (Homo sapiens, UniProt P32519 1-619)
ELF1, sequence (P32519 whole entry): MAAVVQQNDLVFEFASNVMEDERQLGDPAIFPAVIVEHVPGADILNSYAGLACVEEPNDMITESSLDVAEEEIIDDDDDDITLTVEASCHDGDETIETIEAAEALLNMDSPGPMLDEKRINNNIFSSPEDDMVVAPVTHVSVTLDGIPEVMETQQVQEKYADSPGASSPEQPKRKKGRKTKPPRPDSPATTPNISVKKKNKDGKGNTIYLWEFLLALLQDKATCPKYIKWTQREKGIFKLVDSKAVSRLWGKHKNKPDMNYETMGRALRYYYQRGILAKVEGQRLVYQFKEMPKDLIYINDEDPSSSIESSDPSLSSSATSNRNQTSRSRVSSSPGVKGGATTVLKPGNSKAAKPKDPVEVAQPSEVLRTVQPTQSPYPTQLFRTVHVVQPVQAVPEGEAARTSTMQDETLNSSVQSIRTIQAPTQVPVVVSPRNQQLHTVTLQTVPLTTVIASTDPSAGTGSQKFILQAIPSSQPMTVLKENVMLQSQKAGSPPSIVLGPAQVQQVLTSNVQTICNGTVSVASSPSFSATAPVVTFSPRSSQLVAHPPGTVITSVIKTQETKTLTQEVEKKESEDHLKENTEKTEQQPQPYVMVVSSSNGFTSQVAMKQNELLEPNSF
Summary of the method: as §1

[6] = target: T5, EHF (Homo sapiens, UniProt Q9NZC4 1-300)
T5 sequence: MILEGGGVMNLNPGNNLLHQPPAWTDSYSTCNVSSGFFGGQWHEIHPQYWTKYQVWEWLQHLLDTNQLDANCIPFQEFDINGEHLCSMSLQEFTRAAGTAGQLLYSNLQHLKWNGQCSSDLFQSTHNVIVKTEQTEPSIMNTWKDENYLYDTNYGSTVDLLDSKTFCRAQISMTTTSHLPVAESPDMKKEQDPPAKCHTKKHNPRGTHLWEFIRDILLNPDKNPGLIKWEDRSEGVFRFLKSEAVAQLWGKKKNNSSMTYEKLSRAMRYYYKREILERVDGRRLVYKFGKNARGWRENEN
Summary of the method: as §1

[7] = target: SPI1 (Homo sapiens, UniProt P17947 1-270)
Summary of the method: as §1

[8] = target: T6, ELK3 (Homo sapiens, UniProt P41970 1-407)
T6 sequence: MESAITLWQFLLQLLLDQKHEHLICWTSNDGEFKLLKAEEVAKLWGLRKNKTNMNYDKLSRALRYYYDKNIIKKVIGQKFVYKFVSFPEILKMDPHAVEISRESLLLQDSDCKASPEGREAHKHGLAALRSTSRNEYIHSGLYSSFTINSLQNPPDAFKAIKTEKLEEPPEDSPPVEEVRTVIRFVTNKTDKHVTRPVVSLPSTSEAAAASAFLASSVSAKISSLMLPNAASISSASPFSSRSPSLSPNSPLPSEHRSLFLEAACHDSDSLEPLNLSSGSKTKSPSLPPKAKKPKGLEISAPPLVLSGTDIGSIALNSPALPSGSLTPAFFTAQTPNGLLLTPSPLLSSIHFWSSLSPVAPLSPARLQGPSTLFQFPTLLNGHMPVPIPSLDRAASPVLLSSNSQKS
Summary of the method: as §1

[9] = target: T7, FEV (Homo sapiens, UniProt Q99581 1-238)
T7 sequence: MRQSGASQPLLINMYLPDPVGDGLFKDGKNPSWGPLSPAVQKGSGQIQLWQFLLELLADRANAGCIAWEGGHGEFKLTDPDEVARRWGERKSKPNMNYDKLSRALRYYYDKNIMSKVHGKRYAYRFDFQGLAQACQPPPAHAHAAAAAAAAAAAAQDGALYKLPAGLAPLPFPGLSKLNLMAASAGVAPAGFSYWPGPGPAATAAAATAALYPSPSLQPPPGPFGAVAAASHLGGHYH
Summary of the method: as §1

TTACTG was tested, and the binding signal [1] was 1.11 fold enrichment (6-mer frequency, TF over GST control), the binding signal [2] was 1.12 fold enrichment (6-mer frequency, TF over GST control) and the binding signal [3] was 1.08 fold enrichment (6-mer frequency, TF over GST control). The binding signal [4] was 1.14 fold enrichment (6-mer frequency, TF over GST control), the binding signal [5] was 1.09 fold enrichment (6-mer frequency, TF over GST control) and the binding signal [6] was 1.18 fold enrichment (6-mer frequency, TF over GST control). The binding signal [7] was 1.05 fold enrichment (6-mer frequency, TF over GST control), the binding signal [8] was 1.03 fold enrichment (6-mer frequency, TF over GST control) and the binding signal [9] was 1.04 fold enrichment (6-mer frequency, TF over GST control).
